This is an account of results in PubChem BioAssay (NCATS).

Assay [1] in a line: S16 Schwann cell PMP22 intronic element beta-lactamase assay (AID 624044; calls by dose curve;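 also: 0% = DMSO and -100% = potassium clavulanate positive control; nearly all actives have a fitted effect of over 15% in size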). Particulars: S16 rat Schwann cells, PMP22 element beta-lactamase FRET, 24 h; series mostly up to 38.3 µM. In outline: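 Beta-lactamase reporter under a PMP22 intronic regulatory element in stable S16 rat Schwann cells; 24 h compound exposure. 460 nm blue signal normalized between DMSO (0%) and potassium clavulanate, with 535 nm FRET tracking viability; curves classed by r2 and response.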

The nature of assay [2]: qHTS of Trypanosoma Brucei Inhibitors: LOPAC Validation (AID 624147). Also: 0% is about no effect. The following applies: purified enzyme assay, luminescence, 45 min; series mostly up to 57.5 µM. In outline: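 Enzyme and substrate buffer are dispensed first and compound is pin-transferred. ADP at 130 uM final then starts the reaction, which runs 45 min at room temperature. Detection reagent is added for 10 min before luminescence is imaged.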

Assay [3] deals with Glucagon-like peptide 1 receptor (Homo sapiens) (UniProt P43220). Put plainly: qHTS of GLP-1 Receptor Agonists: LOPAC Validation (AID 624148).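 Also: 0% is about no effect; higher luminescence signal means agonism.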 Particulars: GLP-1R agonist cell assay; series mostly up to 46.1 µM. Summed up: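 HEK293 cells stably co-expressing a cAMP-responsive luciferase reporter and a hypersensitive GLP-1R were plated 12 h at 37 °C and exposed to compounds for 4-6 hr at 37 °C, 5% CO2. Luminescence was read 12 min after adding detection reagent.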
Glucagon-like peptide 1 receptor (Homo sapiens), sequence (P43220 whole entry, looked up): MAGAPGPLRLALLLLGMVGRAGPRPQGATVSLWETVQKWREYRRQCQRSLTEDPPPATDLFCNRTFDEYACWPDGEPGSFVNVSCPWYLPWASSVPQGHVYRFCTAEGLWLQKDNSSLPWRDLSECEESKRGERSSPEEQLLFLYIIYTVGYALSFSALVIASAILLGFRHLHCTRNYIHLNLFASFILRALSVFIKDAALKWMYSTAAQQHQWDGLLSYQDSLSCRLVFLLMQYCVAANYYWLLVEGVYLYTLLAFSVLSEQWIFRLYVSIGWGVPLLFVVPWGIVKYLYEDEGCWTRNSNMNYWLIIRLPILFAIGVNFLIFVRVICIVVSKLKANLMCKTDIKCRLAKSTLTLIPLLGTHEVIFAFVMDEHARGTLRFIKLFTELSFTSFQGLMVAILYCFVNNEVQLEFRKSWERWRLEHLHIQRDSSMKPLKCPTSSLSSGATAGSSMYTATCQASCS
(In general: In qHTS, concentration-response curves come from the screen itself.)

The nature of assay [4]: qHTS of Nrf2 Activators: LOPAC Validation (AID 624149). Also: 0% is about no effect. The following applies: Nrf2/ARE reporter cell assay; series mostly up to 46.1 µM. Summed up: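 AREc32_Fluc cells, 1000/well, OPTI-MEM + 5% FBS, o/n 37 deg C 5% CO2; compound pin-transfer, 24 hr 37 deg C; Steady-Glo 30 min RT, luminescence read.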
A short description of assay [5]: HTS Assay for Allosteric Antagonists of the Human D2 Dopamine Receptor: Hit Validation in HTRF (AID 624455). Also: % is scaled to controls: 0 for no effect and ±100 for the full control effect. Particulars: Cells stably expressing D1 dopamine receptor, inhibition mode; series mostly up to 46.1 µM. In outline:
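HTRF read-out; cells stably expressing D1 receptor; hits scored for inhibition of D1-mediated response. Primary screen: calcium flux, force-coupled inducible Hek293 Trex D2 line, antagonism vs EC80 dopamine.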
In general terms: TR-FRET usually uses a lanthanide donor and a delayed reading to cut background.

Assay [6] is described as follows: Cytotoxicity counterscreen for NFkB agonists and antagonists (AID 624476). Also: potency is read from the fitted curve at half-maximal effect. Particulars: NFkB reporter cell line viability counterscreen; series mostly up to 46.1 µM. (A counterscreen serves to expose hits that act by an unwanted route or on another target.)
Assay [7] is described as follows: qHTS Assay for Identification of Small Molecule Agonists for NFkB Signaling Pathway. (AID 624478).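 Also: compounds tested together with TNF alpha at its EC50 of 10 pM; 0% is about no effect.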 Particulars: NFkB pathway reporter cell assay, agonist mode, cells co-stimulated with 10 pM TNF alpha; series mostly up to 46.1 µM. In outline:
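Read-out: 460/530 nm emission at 405 nm excitation after 2 h LiveBLAzer loading; ME-180 NFkB-bla reporter cells exposed 5 h at 37 C to compounds with 10 pM TNF alpha final.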

The nature of assay [8]: Cell Proliferation Assay against the TMD8 Cell Line (AID 651645).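 Also: cells exposed to compound for 48 h before reading.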 The following applies: TMD8 DLBCL cell line proliferation/viability; at 46.1 µM (top of the series). In outline:
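TMD8 ABC DLBCL cells, 500 per well in phenol red-free RPMI with 5% FBS, were treated with compound by pin transfer and incubated 48 hours at 37C, 5% CO2. Viability was read by CellTiter-Glo luminescence, normalised to DMSO (100%) and 9.2 uM bortezomib (0%).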

Assay [9] in a line: Cell Proliferation Assay against the HBL1 Cell Line (AID 651646).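 Also: cells exposed to compound for 48 h before reading.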 The following applies: HBL1 DLBCL cells; at 46.1 µM (top of the series). Summed up:
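After a 48 h incubation of 500 HBL1 cells/well in phenol red-free RPMI plus 5% FBS, relative luciferase units from CellTiter-Glo gave percent activity against DMSO and 9.2 uM bortezomib (final) controls.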

Assay [10] is described as follows: Cell Proliferation Assay against the TMD8 Cell Line (Caspase readout at 16 hrs) (AID 651712). Also: potency is read from the fitted curve at half-maximal effect.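 As to caspase activation: 0% = DMSO and 100% = 9.2 µM bortezomib caspase activation.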 The following applies: TMD8 lymphoma cells, caspase activation luminescence; series mostly up to 46.1 µM. Summed up:
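16 h, 37 °C, TMD8 (500 cells/well), RPMI/5% FBS no phenol red; Caspase-Glo 3/7, 15 min RT, luminescence; %act: DMSO 0, bortezomib 9.2 uM final 100.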

Assay [11] is described as follows: Cell Proliferation Assay against the TMD8 Cell Line (Caspase readout at 8 hrs) (AID 651713). Also: potency is read from the fitted curve at half-maximal effect.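 As to caspase activation: 0% = DMSO and 100% = 9.2 µM bortezomib caspase signal.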 Particulars: TMD8 lymphoma cells, caspase activation luminescence; series mostly up to 46.1 µM. Summed up:
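Apoptosis readout: caspase 3/7 luminescence (Caspase-Glo), 15 min RT. Cells: TMD8, 500/well, RPMI + 5% FBS, no phenol red. Exposure 8 h, 37C. % activity vs DMSO = 0, bortezomib 9.2 uM final = 100.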

Assay [12] can be described thus: qHTS assay for small molecule agonists of the antioxidant response element (ARE) signaling pathway (AID 651741; active = well fitted activation curve with a large enough effect in the signal ratio; the % refers to the signal ratio; also: potency is read from the fitted curve at half-maximal effect; as to activation: % of control where 0% means no effect). Particulars: HepG2 ARE-bla reporter, beta-lactamase FRET ratio, 16 h; series mostly up to 96 µM. Summed up:
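Beta-lactamase reporter expression driven by the antioxidant response element in HepG2 cells was detected by fluorescence with LiveBLAzer B/G FRET substrate (2 h, room temperature) following 16 h compound treatment at 37 C.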

A short description of assay [13]: qHTS assay for small molecule activators of the p53 signaling pathway (AID 651743; active = well fitted activation curve with a large enough effect in the signal ratio, not every such curve was filed as active; the % refers to the signal ratio; also: % of control where 0% means no effect). The following applies: HCT-116 p53RE-bla, beta-lactamase FRET ratio, 16 h; activation: stronger effect = higher value. In outline:
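Here HCT-116 cells with an integrated p53-responsive beta-lactamase gene were incubated with compounds (16 hours, 37 C) after a 5-hour plating period; beta-lactamase activity was detected as fluorescence intensity via B/G FRET substrate.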

Assay [14] in a line: qHTS assay for small molecule activators of the nuclear factor-kappa B (NF-kB) signaling pathway (AID 651749; active = well fitted activation curve with a large enough effect in the signal ratio; the % refers to the signal ratio; also: % of control where 0% means no effect). Particulars: NF-kB-bla ME-180 cells, beta-lactamase FRET ratio, 16 h; stronger effect = higher value. Summed up:
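Beta-lactamase reporter expression, controlled by NF-kB response elements in ME-180 cells, was quantified fluorometrically via FRET disruption; cells at 2,000/well had been incubated with 23 nL test compound for 16 hr.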

Assay [15] has as its target Tumor necrosis factor (Homo sapiens) (UniProt P01375). Put plainly: qHTS assay to identify small molecules that stimulate Tumor Necrosis Factor-alpha (TNF-alpha) secretion (AID 651757; active = well fitted curve in the direction sought with a large enough effect in the signal ratio; the % refers to the signal ratio; also: 0% is about no effect). The following applies: Human cells, HTRF 665/615 ratio; series mostly up to 92.2 µM. Summed up: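 THP-1 cells, 3000/well; compound 17 hrs, 37 C; add cryptate/XL665 anti-TNF-alpha antibody pair; 3 hr RT; TR-FRET (HTRF) read of secreted TNF-alpha. Quantitative HTS format.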

Assay [16] in a line: qHTS Assay for Identification of Small Molecule Antagonists for NFkB Signaling Pathway. (AID 624479; calls by dose curve; also: potency is read from the fitted curve at half-maximal effect). Particulars: NFkB pathway reporter cell assay, antagonist mode; series mostly up to 38.3 µM.

Where “and” joins values, the source holds several entries; their conditions need not be identical. Equal values may be shown once. Records with an inconclusive call do not appear. Calls of active or inactive are those of the source. Unless noted, calls follow the shape of the dose curve; as a rule, active = well fitted curve in the direction sought with a large enough effect; inconclusive = small, poorly fitted or top-dose-only effect, or another doubt; inactive = no such curve, though single readings can be large; an effect the other way counts as inactive or inconclusive.

Tumor necrosis factor (Homo sapiens), sequence (P01375 whole entry, looked up): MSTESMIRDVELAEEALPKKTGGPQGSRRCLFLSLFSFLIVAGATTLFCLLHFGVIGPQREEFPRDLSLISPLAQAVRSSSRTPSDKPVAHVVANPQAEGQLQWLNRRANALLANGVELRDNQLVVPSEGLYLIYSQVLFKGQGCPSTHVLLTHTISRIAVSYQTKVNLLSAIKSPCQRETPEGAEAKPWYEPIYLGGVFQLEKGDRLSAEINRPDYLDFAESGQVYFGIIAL

In the case of `CC(=O)[C@H]1CC[C@H]2[C@@H]3CC[C@H]4C[C@H](O)CC[C@]4(C)[C@H]3C(=O)C[C@]12C`, the Potency result in assay [1] and in [5] was “inactive” each time. Further, the result in assay [2], in assay [3] and in assay [4] was inactive.
As to `Cc1sc2c(c1C)C(c1ccc(Cl)cc1)=N[C@@H](CC(=O)OC(C)(C)C)c1nnc(C)n1-2`, the Potency entry in assay [6] is “inactive”. For the same compound, the compound was classed as inactive in assay [7]. Further, the viability (% of control) in assay [8] was 2.73%. Further, the viability, percent of control in assay [9] was 13.5%. Moreover, the Potency in [10] was 0.469 µM (active); in assay [11] it was 23.5 µM (active).
Turning to `CN1C[C@H](CNC(=O)OCc2ccccc2)C[C@@H]2c3cccc4c3c(cn4C)C[C@H]21`, the Potency result in assay [1] and in [5] was “inactive” throughout. The outcome in assay [2], in assay [3] and in assay [4] was inactive.
`C[C@@H]1[C@@H](CC(C[C@H]2O[C@@H]3O[C@]4(C)CC[C@@H]5[C@H](C)CC[C@@H]([C@H]2C)[C@@]35OO4)C[S+](=O)([O-])c2ccc(COC(=O)N(C)C)cc2)O[C@@H]2O[C@]3(C)CC[C@H]4[C@H](C)CC[C@@H]1[C@@]24OO3` (stereo not given in full): the Potency entry in assay [6] and in assay [11] was “inactive” in each case. Further, the result in assay [7] was inactive. Also, in assay [8], the viability (% of control) was found to be 5.05%. Besides, the viability, percent of control in [9] came to 39.8%. Further, the Potency in assay [10] was 0.209 µM (active).
For the compound `Cc1cccc(C)c1NC(=O)CN1CCCC1=O`, the result in assay [2], in assay [3] and in [4] was inactive. In addition, the Potency result in assay [5] is “inactive”.
As for `CCCN1CCC[C@@H]2Cc3nc(N)ncc3C[C@H]21`, the compound was classed as inactive in assay [2], in assay [3] and in assay [4].
Regarding `CN(C)CCN(C)CCc1ccc(Cl)c(Cl)c1`, the Potency result in [6], in assay [10] and in assay [11] was “inactive” each time. For the same compound, in assay [7], the outcome was inactive. Also, in [8], the viability (% of control) was 74%. The viability, percent of control in assay [9] came out at 73.4%.
Turning to `CNCC(O)c1ccc(O)cc1` (stereo not given), the call in assay [2], in [4] and in assay [15] was inactive. Moreover, the Potency result in assay [5] and in assay [12] was “inactive” in each case. For the same compound, the activation is -2.83% (inactive) in [13] and -1.11% (inactive) in [14].
Turning to `COc1cc(Nc2c(C#N)cnc3cc(OCCCN4CCN(C)CC4)c(OC)cc23)c(Cl)cc1Cl`, in [11], the Potency was 20.9 µM (active).
Take `c1ccc2c(c1)OCC(C1=NCCN1)O2` (stereo not given): the compound was called inactive in assay [2] and in assay [3]. The Potency result in [5] was “inactive”.
Take `CC(C)=CCOc1c2occc2cc2ccc(=O)oc12`: the compound was classed as inactive in assay [2], in assay [3] and in [4]. For the same compound, the Potency entry in [5] was “inactive”.
As for `O=c1[nH]c2ccccc2n1C1CCN(CCCC(c2ccc(F)cc2)c2ccc(F)cc2)CC1`, the compound was classed as inactive in assay [2], in [3] and in [4]. The Potency result in [5] is “inactive”.
For the compound `O=c1oc2ccccc2c(O)c1C(CC(O)c1ccc(-c2ccc(Br)cc2)cc1)c1ccccc1` (stereo not given), in [12], the Potency was 27.3 µM (active). Also, in assay [14], the activation is -6.71% (inactive).
Regarding `CO[C@@H](C(=O)N1Cc2[nH]nc(NC(=O)c3ccc(N4CCN(C)CC4)cc3)c2C1)c1ccccc1`, the Potency in [16] was 11.9 µM (active); in [10], 13.2 µM (active); in assay [11] it was 16.6 µM (active). Further, the viability, percent of control in [9] was found to be 77.1%.
Regarding `NC(=Nc1ccccc1)Nc1ccccc1`, the Potency result in assay [1] is “inactive”. The Potency in assay [12] was 19.3 µM (active) and 18.8 µM (active).
On to `Cn1cc(C2=C(c3cn(C4CCN(Cc5ccccn5)CC4)c4ccccc34)C(=O)NC2=O)c2ccccc21`, for which the Potency entry in assay [6] was “inactive”. Further, in assay [7], the compound was called inactive. The results for the Potency in assay [16] and in assay [10] were 6.68 µM (active) and 16.6 µM (active), respectively. Moreover, in assay [8], the viability (% of control) came out at 3.76%. Moreover, the viability, percent of control in assay [9] amounted to 33.2%.
In the case of `Cc1cc2c(C(C)C)c(O)c(O)c(C=O)c2c(O)c1-c1c(C)cc2c(C(C)C)c(O)c(O)c(C=O)c2c1O`, the figures for the Potency in assay [6] and in [16] were 4.69 µM (active) and 5.95 µM (active), respectively.
